# Test results: PubChem BioAssay
# Calls of active or inactive are those of the source. Unless noted, the rule behind the calls is not given here.
# How the values were obtained:
# [1] = resazurin metabolic signal in HepG2 cells – cell-based, resazurin fluorescence, 24 h, PK04 Diversity Set, profiling panel (AID 1172); settings: HepG2 viability, higher = more signal
# [2] = budding yeast growth changes without added modifier – OD600, strain BY4716, 24 h, basal condition, primary screen (AID 1173); settings: S. cerevisiae BY4716 growth, OD600, 24 h; higher = more signal, called active from +8 up or from −8 down
# [3] = viability profiling in MM1S myeloma cells – cell-based, resazurin fluorescence, basal, 24 h, PK04 Diversity Set, profiling panel (AID 1174); settings: higher = more signal, called active from +8 up or from −8 down;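 note: MM1S multiple myeloma cell line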
# [4] = biological target: Dihydroorotate dehydrogenase (quinone), mitochondrial (Plasmodium falciparum (isolate 3D7)) (UniProt Q08210); assay: inhibition of P. falciparum DHODH – biochemical, C-terminal His tag, absorbance 600 nm, primary screen (AID 1175); settings: PfDHODH enzyme, DCIP absorbance 600 nm; higher = more signal, called active from +8 up or from −8 down;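 note: recombinant parasite enzyme with a five histidine tag at its C terminus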
# [5] = inhibition of PAO1 biofilm formation – strain PAO1, LB-PBS medium, absorbance 600 nm, primary screen (AID 1176); settings: P. aeruginosa PAO1 growth/biofilm, A600, 12 h; higher = more signal
# [6] = growth modulation of vineyard yeast isolate – strain RM11-1a, OD600, basal, 24 h, primary screen (AID 1177);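 note: cultures grown under basal conditions with no added stressor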; settings: S. cerevisiae RM11-1a growth, OD600, 24 h; higher = more signal, called active from +8 up or from −8 down
# [7] = growth of efflux-deficient E. coli DRC39 – strain DRC39, OD650, 24 h, E. coli filamentation inducers, primary screen (AID 1178);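 note: growth measured as culture turbidity by optical density at 650 nm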; settings: E. coli DRC39 acrAB, higher = more signal, called active from +8 up or from −8 down
# [8] = growth of efflux-deficient E. coli DRC39 – strain DRC39, OD650, 48 h, E. coli filamentation inducers, primary screen (AID 1179);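 note: screen aims at cell division blockers that make cells filament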; settings: E. coli DRC39 delta-acrAB growth, higher = more signal, called active from +8 up or from −8 down
# [9] = viability profiling in RPMI8226 myeloma cells – cell-based, resazurin fluorescence, basal, 24 h, PK04 Diversity Set, profiling panel (AID 1180); settings: higher = more signal;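 note: RPMI8826 multiple myeloma cell line at 5000 cells per well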
# [10] = biological target: E3 ubiquitin-protein ligase XIAP (Homo sapiens) (UniProt P98170); assay: small molecules binding XIAP protein – biophysical, small-molecule microarray, fluorescence 635 nm, primary screen (AID 1181); settings: higher = more signal;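 note: score merges 667 nm emission and signal to noise over triplicate slides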
# [11] = test system: XIP peptide (Xip251-270) binding; assay: XIP fragment 251-270 binding compounds – biochemical, small-molecule microarray, fluorescence 635/667 nm, 0.1 µg/mL protein, primary screen (AID 1182); settings: fluorescent protein binding, 635 nm, higher = more signal, called active from +8 up or from −8 down
# [12] = test system: XIP peptide (Xip251-270); assay: compounds binding XIP fragment 251-270 – biochemical, small-molecule microarray, fluorescence 635/667 nm, 0.5 µg/mL protein, primary screen (AID 1183); settings: fluorescence 635 nm, higher = more signal
# [13] = blood-stage malaria parasite viability loss – strain 3D7, DAPI fluorescence, 100 nL, primary screen (AID 1184);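 note: parasites grown inside human red blood cells in medium with human serum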; settings: P. falciparum 3D7 growth, 3 d, higher = more signal
# [14] = biological target: Homeobox protein Hox-A13 (Mus musculus) (UniProt Q62424); assay: disruptors of Hoxa13 oligonucleotide interaction – biochemical, fluorescence polarization, labeled oligonucleotide, primary screen (AID 1185); settings: Hoxa13:DNA binding, 15 min, higher = more signal, called active from +8 up or from −8 down
# [15] = blockers of DNA damage checkpoint Chk1 activation – imaging, HeLa, hydroxyurea, phospho-Chk1 antibody, percent positive cells, primary screen (AID 1186); settings: hydroxyurea-induced phospho-Chk1 immunofluorescence imaging, higher = more signal
# [16] = blockers of DNA damage checkpoint Chk1 activation – imaging, HeLa, hydroxyurea, phospho-Chk1 nuclear intensity, primary screen (AID 1187); settings: hydroxyurea-induced phospho-Chk1 immunofluorescence imaging, higher = more signal
# Sequence of Homeobox protein Hox-A13 (Mus musculus) (Q62424 whole entry, looked up): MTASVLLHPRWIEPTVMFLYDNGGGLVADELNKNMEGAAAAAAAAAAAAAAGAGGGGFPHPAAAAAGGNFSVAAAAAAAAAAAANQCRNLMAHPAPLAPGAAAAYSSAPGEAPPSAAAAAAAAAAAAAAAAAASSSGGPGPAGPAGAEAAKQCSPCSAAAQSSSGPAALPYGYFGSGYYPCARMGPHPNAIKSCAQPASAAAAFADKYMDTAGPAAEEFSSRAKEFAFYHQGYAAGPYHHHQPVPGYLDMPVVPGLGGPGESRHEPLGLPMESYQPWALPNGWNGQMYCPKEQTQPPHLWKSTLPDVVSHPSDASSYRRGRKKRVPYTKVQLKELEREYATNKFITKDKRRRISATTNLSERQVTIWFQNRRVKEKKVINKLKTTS
# Sequence of E3 ubiquitin-protein ligase XIAP (Homo sapiens) (P98170 whole entry, looked up, the tested form may be a part): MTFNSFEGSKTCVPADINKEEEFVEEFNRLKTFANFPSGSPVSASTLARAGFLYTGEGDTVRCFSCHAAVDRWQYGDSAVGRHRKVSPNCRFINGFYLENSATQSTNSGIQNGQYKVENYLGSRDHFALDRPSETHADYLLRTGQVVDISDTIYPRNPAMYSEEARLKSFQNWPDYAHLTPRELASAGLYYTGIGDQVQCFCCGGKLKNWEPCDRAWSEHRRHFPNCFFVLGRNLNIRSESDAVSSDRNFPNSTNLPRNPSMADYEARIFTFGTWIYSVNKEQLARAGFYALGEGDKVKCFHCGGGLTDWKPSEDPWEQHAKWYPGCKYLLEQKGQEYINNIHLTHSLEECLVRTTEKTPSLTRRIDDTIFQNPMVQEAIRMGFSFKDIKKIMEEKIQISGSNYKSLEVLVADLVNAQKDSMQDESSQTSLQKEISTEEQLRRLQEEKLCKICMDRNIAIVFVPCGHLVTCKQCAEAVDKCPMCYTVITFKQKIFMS
# Sequence of Dihydroorotate dehydrogenase (quinone), mitochondrial (Plasmodium falciparum (isolate 3D7)) (Q08210 whole entry, looked up): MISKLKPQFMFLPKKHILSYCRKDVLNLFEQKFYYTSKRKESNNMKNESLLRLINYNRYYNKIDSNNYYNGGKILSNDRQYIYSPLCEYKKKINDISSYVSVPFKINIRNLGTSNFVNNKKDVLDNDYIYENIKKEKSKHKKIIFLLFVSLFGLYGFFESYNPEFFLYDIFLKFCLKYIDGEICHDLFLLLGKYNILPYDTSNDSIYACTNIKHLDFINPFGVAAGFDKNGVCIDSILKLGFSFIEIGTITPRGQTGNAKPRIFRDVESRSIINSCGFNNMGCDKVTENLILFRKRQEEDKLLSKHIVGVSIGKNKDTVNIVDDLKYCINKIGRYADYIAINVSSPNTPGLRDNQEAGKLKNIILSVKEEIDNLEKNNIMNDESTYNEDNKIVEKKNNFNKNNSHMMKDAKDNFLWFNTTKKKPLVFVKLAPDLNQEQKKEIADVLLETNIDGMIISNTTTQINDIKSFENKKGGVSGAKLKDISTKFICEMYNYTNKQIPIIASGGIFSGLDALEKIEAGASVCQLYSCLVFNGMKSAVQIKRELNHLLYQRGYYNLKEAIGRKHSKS
Compound,z-score [1],z-score [2],z-score [3],composite z-score [4],z-score [5],z-score [6],z-score [7],z-score [8],z-score [9],composite z-score [10],composite z-score [11],composite z-score [12],z-score [13],z-score [14],z-score [15],z-score [16]
CC(C)C(CO)N1C(=O)[C@@H]2[C@H]3C(=O)OCC=C[C@H]3OC23C=CCN(CCN2CCOCC2)C(=O)[C@@H]13 (some centres undefined),-0.173,0.306 (inactive),-0.505 (inactive),0.395 (inactive),-0.814 (inactive),1.21 (inactive),-0.934 (inactive),-1.06 (inactive),-0.371,-0.518,0.708 (inactive),0.3,-0.0296,-4.54 (inactive),0.318 (inactive),0.436 (inactive)
C=C(COC)C(=O)CC[C@H](OC(=O)c1ccccc1-c1ccccc1C(=O)O)c1ccc(CO)o1,-0.45,0.624 (inactive),-0.176 (inactive),-1.39 (inactive),1.85 (inactive),0.89 (inactive),-0.573 (inactive),-0.399 (inactive),-0.178,0.0402,1.28 (inactive),0.393,0.399,-6.22 (inactive),0.44 (inactive),-0.37 (inactive)
CCCNC(=O)[C@@H]1c2ccccc2C(=O)N(CC23CC4CC(CC(C4)C2)C3)[C@H]1c1ccc(CO)cc1,-0.411,-0.774 (inactive),0.411 (inactive),0.627 (inactive),0.718 (inactive),0.987 (inactive),-0.0494 (inactive),-0.501 (inactive),0.748,1.94,1.67 (inactive),0.773,-2.3,-4.87 (inactive),0.118 (inactive),0.0519 (inactive)
COC(=O)[C@@]1(Cc2ccccc2)[C@H]2c3cc(C(=O)N4CCCC4)n(Cc4ccc(OC(F)(F)F)cc4)c3C[C@H]2CN1C(=O)c1ccccc1,-1.22,1.61 (inactive),-2.46 (inactive),0.868 (inactive),0.632 (inactive),1.85 (inactive),-1.22 (inactive),-0.439 (inactive),-2.62,0.131,0.511 (inactive),0.408,-1.4,-3.01 (inactive),0.182 (inactive),-0.781 (inactive)
COc1ccc([Si](C)(C)[C@@H]2[C@@H](CCO)O[C@]3(C(=O)N(Cc4cccc(N5C(=O)COc6ccccc65)c4)c4ccccc43)[C@H]2C)cc1,-2.07,0.967 (inactive),-3.29 (inactive),0.737 (inactive),1.3 (inactive),4.05 (inactive),0.775 (inactive),0.295 (inactive),-3.26,0.0424,-0.417 (inactive),0.763,-2.78,-1.01 (inactive),-1.02 (inactive),-1.18 (inactive)
COCCCNC(=O)[C@@]1(Cc2ccccc2)COC(c2ccc(OCCCO)cc2)=N1,0.515,-0.0995 (inactive),0.141 (inactive),0.45 (inactive),-0.499 (inactive),-0.031 (inactive),-0.13 (inactive),0.993 (inactive),1.22,-0.098,0.506 (inactive),0.811,-0.723,-4.31 (inactive),-0.0447 (inactive),-0.109 (inactive)
CCCCC=C[C@@H](NC(=O)CCc1ccccc1)c1ccccc1,-1.61,0.927 (inactive),-2.09 (inactive),-0.739 (inactive),1.16 (inactive),0.929 (inactive),-0.0955 (inactive),-0.169 (inactive),-3.6,-0.154,0.286 (inactive),0.518,-0.425,-0.0682 (inactive),-0.522 (inactive),-0.805 (inactive)
CCCN1C(=O)[C@@H]2Cc3c([nH]c4ccccc34)[C@@H](c3cccc(O)c3)N2C1=O,0.944,0.852 (inactive),0.327 (inactive),-0.931 (inactive),0.764 (inactive),0.0696 (inactive),0.19 (inactive),0.0246 (inactive),0.0074,-0.313,-0.227 (inactive),0.181,1.39,-0.802 (inactive),-0.0463 (inactive),-0.202 (inactive)
NC(=O)NCC#Cc1ccc2c(c1)[C@]1(C(=O)N2)[C@H](c2ccc(OCCO)cc2)N2[C@H](c3ccccc3)[C@H](c3ccccc3)OC(=O)[C@H]2[C@@H]1C(=O)N1CCN(c2ncccn2)CC1,0.21,1.04 (inactive),0.963 (inactive),-0.858 (inactive),2.71 (inactive),2.58 (inactive),0.665 (inactive),0.773 (inactive),1.79,-0.149,0.0244 (inactive),0.353,0.149,0.314 (inactive),0.432 (inactive),1.09 (inactive)
